Results on four compounds are retold here after PubChem BioAssay (EPA / NIEHS).

The nature of assay [1]: ATG_PBREM_CIS: Attagene CIS-FACTORIAL HepG2 Assay for human Phenobarbital-responsive Enhancer Module (PBREM) (AID 2282955). The note with it: HepG2 PBREM cis-reporter, Attagene multiplexed transcription; actives raise or lower the signal. In a few lines: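 Readout: reporter mRNA, fluorescent RT-PCR fragments separated by capillary electrophoresis. System: HepG2 transiently transfected with cis-regulated reporter units. Exposure: 24 h. Analysis: bidirectional, DMSO baseline.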

In assay [2] the target is Paired box protein Pax-6 (Homo sapiens) (UniProt P26367). The assay can be described thus: ATG_Pax6_CIS: Attagene CIS-FACTORIAL HepG2 Assay for human Paired Box 6 (PAX6) (AID 2282956). Conditions: HepG2 CIS-FACTORIAL PAX6 reporter transcription, RNA readout; actives raise or lower the signal. In short, it runs like this:
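Multiplexed cis-reporter HepG2 system; 24 h treatment; reporter mRNA read by RT-PCR/CE fluorescence; bidirectional fit vs DMSO.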

Assay [3] can be described thus: ATG_PXRE_CIS: Attagene CIS-FACTORIAL HepG2 Assay for human Pregnane X Receptor Element (PXRE) (AID 2282957). Conditions: HepG2 Attagene CIS-FACTORIAL PXRE reporter, mRNA; actives raise or lower the signal. In a few lines:
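Transfect HepG2 with MRTUs (cis promoter elements); dose chemical, incubate 24 h; isolate RNA, RT with oligo(dT), PCR, 6-FAM label, HpaI cut, CE. Gain/loss fit vs DMSO.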

Assay [4] is described as follows: ATG_PPRE_CIS: Attagene CIS-FACTORIAL HepG2 Assay for human Peroxisome Proliferator-activated Response Element (PPRE) (AID 2282958). Conditions: HepG2 PPRE cis-element reporter, Attagene transcription factor profiling; actives raise or lower the signal. In a few lines: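 After human HepG2 hepatoma cells were transiently transfected with cis-promoter reporter constructs, they were exposed to test chemicals for 24 hours. Reporter RNA was then reverse-transcribed, PCR-amplified, FAM-labeled, HpaI-digested and quantified by capillary electrophoresis.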

The nature of assay [5]: ATG_RORE_CIS: Attagene CIS-FACTORIAL HepG2 Assay for human RAR-related Orphan Receptor Element (RORE) (AID 2282959). The note with it: HepG2 Attagene cis-factorial RORE reporter, mRNA; actives raise or lower the signal. In short, it runs like this: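 Measured here: transcript induction of a cis-regulated reporter in HepG2 cells transiently transfected via FuGene 6. After 24 h, RNA was processed by RT-PCR and fluorescent capillary electrophoresis; DMSO defined baseline activity.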

Assay [6] is described as follows: ATG_Sox_CIS: Attagene CIS-FACTORIAL HepG2 Assay for human SRY-box transcription factor (SOX) (AID 2282960). The note with it: HepG2 Attagene cis-factorial SOX reporter, mRNA; actives raise or lower the signal. In a few lines: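 Using transiently transfected HepG2 cells, reporter transcription driven by cis elements was assessed 24 h after dosing. Signal was fluorescence of capillary-separated RT-PCR products, with DMSO defining baseline activity.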

The target of assay [7] is Transcription factor Sp1 (Homo sapiens) (UniProt P08047). Briefly: ATG_Sp1_CIS: Attagene CIS-FACTORIAL HepG2 Assay for human Specificity Protein 1 (Sp1) (AID 2282961). Conditions: HepG2 Sp1 cis-reporter transcription, actives raise or lower the signal. In a few lines: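 After transient transfection of HepG2 cells with cis-promoter reporter units and 24 h chemical treatment, reporter transcripts were quantified by RT-PCR and capillary electrophoresis fluorescence. Gain- and loss-of-signal fitted against DMSO.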

The nature of assay [8]: ATG_SREBP_CIS: Attagene CIS-FACTORIAL HepG2 Assay for human Sterol Regulatory Element Binding (SREBP) (AID 2282962). Conditions: HepG2 Attagene cis-factorial SREBP reporter, mRNA; actives raise or lower the signal. In short, it runs like this: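 mRNA induction of transfected cis-promoter reporters in HepG2 cells, 24 h post-dose. Detection: RT-PCR with 6-FAM-labelled products, HpaI digest, capillary electrophoresis. DMSO served as negative control and baseline.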

Assay [9] deals with Signal transducer and activator of transcription 3 (Homo sapiens) (UniProt P40763). Briefly: ATG_STAT3_CIS: Attagene CIS-FACTORIAL HepG2 Assay for human Signal Transducer and Activator of Transcription 3 (STAT3) (AID 2282963). The note with it: HepG2, Attagene cis-factorial STAT3 reporter transcription; actives raise or lower the signal. In a few lines:
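Endogenous STAT3-responsive cis-element activity was read in transiently transfected HepG2 cells after 24 h treatment. Reporter transcripts were quantified via RT-PCR and capillary electrophoresis, with DMSO as negative control and bidirectional curve fitting.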

Assay [10] is described as follows: ATG_TA_CIS: Attagene CIS-FACTORIAL HepG2 Assay for human TA Basal Promoter (AID 2282964). The note with it: HepG2 Attagene CIS-factorial TA basal promoter reporter; actives raise or lower the signal. In a few lines:
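Steps: transfect HepG2 with MRTUs; dose 24 h; isolate RNA, DNase-treat, reverse-transcribe; PCR and FAM-label reporter cDNA; digest with HpaI 2h at 37 C; run capillary electrophoresis. Activity fitted both directions against DMSO.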

A short description of assay [11]: ATG_TAL_CIS: Attagene CIS-FACTORIAL HepG2 Assay for human TAL Basal Promoter (AID 2282966).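 Further: background control endpoint measuring basal TAL promoter reporter mRNA not a specific factor.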 Conditions: HepG2 Attagene cis-factorial TAL promoter reporter; actives raise or lower the signal. In short, it runs like this: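 Fluorescence of labelled reporter cDNA fragments, resolved by capillary electrophoresis, gave the readout. Human HepG2 liver cells carried transiently transfected cis-element reporter units and were treated for 24 hours; activity was fitted bidirectionally against DMSO.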

A short description of assay [12]: ATG_TGFb_CIS: Attagene CIS-FACTORIAL HepG2 Assay for human Transforming Growth Factor (TGF) (AID 2282967). The note with it: HepG2 Attagene CIS TGFb reporter, mRNA transcription; actives raise or lower the signal. In short, it runs like this:
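Cells were dosed for 24 hours, after which total RNA was reverse-transcribed and reporter sequences amplified, labeled and sized by capillary electrophoresis. Activity was fitted in both directions against DMSO.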

In assay [13] the target is Estrogen receptor (Homo sapiens) (UniProt P03372). The assay can be described thus: ATG_ERa_TRANS: Attagene TRANS-FACTORIAL HepG2 Assay for human Estrogen Receptor alpha (ERa) (AID 2282970; active means hit-call score of the fitted dose curve at least 0.9, where 1 is the maximum). The note with it: HepG2 Attagene TRANS ERa GAL4 reporter, mRNA. In a few lines: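 Human liver HepG2, transient transfection of multiple GAL4-UAS reporter units; TRANS format (exogenous NR-Gal4 chimera). 24 h dosing. Readout: reporter mRNA, RT-PCR, 6-FAM primer extension, HpaI digest, capillary electrophoresis. Positive direction vs DMSO.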

Assay [14] concerns the target X-box-binding protein 1 (Homo sapiens) (UniProt P17861). The assay can be described thus: ATG_Xbp1_CIS: Attagene CIS-FACTORIAL HepG2 Assay for human X-box Binding Protein 1 (XBP1) (AID 2282972). The note with it: HepG2 XBP1 cis-element reporter, Attagene multiplex; actives raise or lower the signal. In short, it runs like this:
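Fluorescence-labelled cDNA fragments from reporter transcripts, separated by capillary electrophoresis, give the signal. Source: HepG2 cells transfected with promoter-driven reporter units, harvested 24 h post-dose. DMSO served as reference for bidirectional curve fitting.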

A short description of assay [15]: ATG_TCF_b_cat_CIS: Attagene CIS-FACTORIAL HepG2 Assay for human T-Cell-Factor with beta-catenin (TCF/b-cat) (AID 2282965). The note with it: HepG2 TCF/beta-catenin cis-reporter transcription, actives raise or lower the signal. In a few lines:
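Endogenous TCF/LEF activity read as reporter transcript level via RT-PCR and capillary electrophoresis fluorescence in transfected HepG2, 24 h exposure; gain or loss of signal fitted against DMSO controls.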

Assay [16] can be described thus: ATG_VDRE_CIS: Attagene CIS-FACTORIAL HepG2 Assay for human Vitamin D Receptor Element (VDRE) (AID 2282968). Conditions: HepG2 VDRE cis-reporter transcription, actives raise or lower the signal. In a few lines: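 Reporter mRNA induction, quantified by capillary electrophoresis of fluorescently labelled RT-PCR products, was read 24 h after dosing HepG2 cells carrying transiently transfected cis-regulated reporter units; gain or loss relative to DMSO.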

Assay [17] is described as follows: ATG_M_19_TRANS: Attagene TRANS-FACTORIAL HepG2 Assay for M19 Transcription Factor (Internal Marker) (AID 2282974; active means hit-call score of the fitted dose curve at least 0.9, where 1 is the maximum). Conditions: HepG2 Attagene TRANS-FACTORIAL M19 internal marker reporter. In a few lines: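 Gain-of-signal in reporter mRNA, relative to DMSO, was scored from capillary electrophoresis fluorescence. HepG2 cells carried transiently transfected multiple reporter transcription units and were incubated with test chemicals for 24 h.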

The target of assay [18] is Nuclear receptor subfamily 1 group I member 3 (Homo sapiens) (UniProt Q14994). Briefly: ATG_CAR_TRANS: Attagene TRANS-FACTORIAL HepG2 Assay for human Constitutive Androstane Receptor (CAR) (AID 2282969; active means hit-call score of the fitted dose curve at least 0.9, where 1 is the maximum;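 further: activators raise reporter mRNA above DMSO so AC50 marks induction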). Conditions: HepG2 Attagene TRANS-FACTORIAL CAR reporter. In a few lines:
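Readout is reporter mRNA induction, quantified by fluorescent primer extension and capillary electrophoresis after RT-PCR. Cells were HepG2 transiently carrying chimeric NR-Gal4 constructs with GAL4-UAS reporters, treated for 24 h; activity scored upward from DMSO.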

The target in assay [19] is Steroid hormone receptor ERR1 (Homo sapiens) (UniProt P11474). The assay can be described thus: ATG_ERRa_TRANS: Attagene TRANS-FACTORIAL HepG2 Assay for human Estrogen-Related Receptor alpha (ERRa) (AID 2282971; active means hit-call score of the fitted dose curve at least 0.9, where 1 is the maximum). Conditions: HepG2 Attagene TRANS reporter, ERRa transactivation. In short, it runs like this:
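Reporter transcript induction was quantified by RT-PCR and capillary electrophoresis of FAM-labelled, HpaI-cut products after 24 h treatment of HepG2 cells carrying transiently transfected GAL4-UAS reporter units and an exogenous ERRa-Gal4 fusion; activity scored as increase over DMSO.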

By AC50 is commonly meant the concentration giving half of the maximal activity seen.

SMILES strings stand for the structures. Results filed as inconclusive are left out. Calls of active or inactive are those of the source. How the source made its calls, unless noted: active means hit-call score of the fitted dose curve at least 0.9, where 1 is the maximum; inactive means score below 0.9.

Paired box protein Pax-6 (Homo sapiens), sequence (P26367 whole entry, looked up): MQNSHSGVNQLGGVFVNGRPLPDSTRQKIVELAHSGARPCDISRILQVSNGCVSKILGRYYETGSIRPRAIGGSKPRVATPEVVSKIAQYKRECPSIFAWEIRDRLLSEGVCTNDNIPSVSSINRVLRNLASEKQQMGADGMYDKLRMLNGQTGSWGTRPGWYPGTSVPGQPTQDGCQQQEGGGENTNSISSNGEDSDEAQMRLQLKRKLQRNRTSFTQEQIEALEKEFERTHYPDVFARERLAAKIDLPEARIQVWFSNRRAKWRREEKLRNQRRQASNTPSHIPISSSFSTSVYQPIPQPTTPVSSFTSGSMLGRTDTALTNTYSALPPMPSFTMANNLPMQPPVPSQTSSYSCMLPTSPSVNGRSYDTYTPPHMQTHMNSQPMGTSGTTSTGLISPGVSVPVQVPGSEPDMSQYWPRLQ
Transcription factor Sp1 (Homo sapiens), sequence (P08047 whole entry, looked up): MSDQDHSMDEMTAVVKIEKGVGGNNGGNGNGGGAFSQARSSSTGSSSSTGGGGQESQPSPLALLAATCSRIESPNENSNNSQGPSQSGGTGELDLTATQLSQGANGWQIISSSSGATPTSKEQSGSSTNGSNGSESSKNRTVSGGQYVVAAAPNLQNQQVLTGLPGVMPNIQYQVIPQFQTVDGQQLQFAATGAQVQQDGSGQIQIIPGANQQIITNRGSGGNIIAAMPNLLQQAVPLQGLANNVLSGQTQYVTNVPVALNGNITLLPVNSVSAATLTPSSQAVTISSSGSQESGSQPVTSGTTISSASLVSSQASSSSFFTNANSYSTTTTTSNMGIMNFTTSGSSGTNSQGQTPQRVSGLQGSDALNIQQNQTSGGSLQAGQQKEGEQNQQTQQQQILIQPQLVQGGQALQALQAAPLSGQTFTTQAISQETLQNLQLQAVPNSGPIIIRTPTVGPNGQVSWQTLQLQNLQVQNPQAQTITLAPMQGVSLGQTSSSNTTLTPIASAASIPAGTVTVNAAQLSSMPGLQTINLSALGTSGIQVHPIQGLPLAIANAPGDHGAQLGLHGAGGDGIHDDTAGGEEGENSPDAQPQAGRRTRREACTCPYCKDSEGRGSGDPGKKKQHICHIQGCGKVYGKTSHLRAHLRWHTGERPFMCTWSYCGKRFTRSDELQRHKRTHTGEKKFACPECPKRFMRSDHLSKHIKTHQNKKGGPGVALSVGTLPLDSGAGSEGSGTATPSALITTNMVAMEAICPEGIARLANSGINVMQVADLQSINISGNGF
X-box-binding protein 1 (Homo sapiens), sequence (P17861 whole entry, looked up, the tested form may be a part): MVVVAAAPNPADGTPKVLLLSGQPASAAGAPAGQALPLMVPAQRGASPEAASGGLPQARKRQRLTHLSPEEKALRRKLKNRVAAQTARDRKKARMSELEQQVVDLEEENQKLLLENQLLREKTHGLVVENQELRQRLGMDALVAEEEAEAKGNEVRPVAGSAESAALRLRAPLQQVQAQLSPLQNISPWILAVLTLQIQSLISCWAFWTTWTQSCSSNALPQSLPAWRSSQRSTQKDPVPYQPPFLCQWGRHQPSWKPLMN
Signal transducer and activator of transcription 3 (Homo sapiens), sequence (P40763 whole entry, looked up): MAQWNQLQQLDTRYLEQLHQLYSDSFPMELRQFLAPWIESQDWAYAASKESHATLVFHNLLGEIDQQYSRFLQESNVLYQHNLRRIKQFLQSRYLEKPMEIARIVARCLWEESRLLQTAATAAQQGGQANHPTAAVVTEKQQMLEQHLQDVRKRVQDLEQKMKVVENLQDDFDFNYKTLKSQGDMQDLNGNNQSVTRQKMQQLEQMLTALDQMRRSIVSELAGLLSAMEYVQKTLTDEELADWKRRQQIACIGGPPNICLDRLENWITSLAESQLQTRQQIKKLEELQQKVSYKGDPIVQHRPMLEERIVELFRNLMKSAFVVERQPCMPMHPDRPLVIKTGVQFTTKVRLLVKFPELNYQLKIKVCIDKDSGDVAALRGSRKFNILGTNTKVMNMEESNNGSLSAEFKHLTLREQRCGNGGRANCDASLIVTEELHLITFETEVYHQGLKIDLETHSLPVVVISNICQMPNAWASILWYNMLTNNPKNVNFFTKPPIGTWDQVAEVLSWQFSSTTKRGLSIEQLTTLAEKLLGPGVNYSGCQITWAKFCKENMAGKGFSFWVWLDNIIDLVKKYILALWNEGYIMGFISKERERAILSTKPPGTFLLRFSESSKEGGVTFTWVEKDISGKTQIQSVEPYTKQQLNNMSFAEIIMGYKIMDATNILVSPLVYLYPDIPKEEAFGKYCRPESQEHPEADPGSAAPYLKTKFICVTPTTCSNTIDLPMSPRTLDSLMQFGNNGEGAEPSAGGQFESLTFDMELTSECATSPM
Estrogen receptor (Homo sapiens), sequence (P03372 whole entry, looked up, the tested form may be a part): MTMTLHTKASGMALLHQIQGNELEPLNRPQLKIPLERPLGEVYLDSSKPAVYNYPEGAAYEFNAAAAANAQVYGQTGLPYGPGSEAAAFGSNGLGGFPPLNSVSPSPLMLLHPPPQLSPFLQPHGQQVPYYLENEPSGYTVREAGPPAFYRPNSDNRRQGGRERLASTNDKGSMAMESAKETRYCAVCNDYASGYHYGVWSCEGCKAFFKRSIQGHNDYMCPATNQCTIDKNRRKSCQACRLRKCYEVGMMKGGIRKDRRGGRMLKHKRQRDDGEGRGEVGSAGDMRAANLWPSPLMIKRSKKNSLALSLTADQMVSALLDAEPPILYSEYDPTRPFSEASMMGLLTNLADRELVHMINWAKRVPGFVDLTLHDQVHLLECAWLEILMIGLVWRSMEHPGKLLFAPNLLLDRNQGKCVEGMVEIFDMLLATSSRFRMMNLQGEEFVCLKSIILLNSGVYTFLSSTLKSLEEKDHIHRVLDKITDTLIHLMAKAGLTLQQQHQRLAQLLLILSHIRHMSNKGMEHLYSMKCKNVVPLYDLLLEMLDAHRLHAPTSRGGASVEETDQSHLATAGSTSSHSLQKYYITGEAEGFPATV
Nuclear receptor subfamily 1 group I member 3 (Homo sapiens), sequence (Q14994 whole entry, looked up, the tested form may be a part): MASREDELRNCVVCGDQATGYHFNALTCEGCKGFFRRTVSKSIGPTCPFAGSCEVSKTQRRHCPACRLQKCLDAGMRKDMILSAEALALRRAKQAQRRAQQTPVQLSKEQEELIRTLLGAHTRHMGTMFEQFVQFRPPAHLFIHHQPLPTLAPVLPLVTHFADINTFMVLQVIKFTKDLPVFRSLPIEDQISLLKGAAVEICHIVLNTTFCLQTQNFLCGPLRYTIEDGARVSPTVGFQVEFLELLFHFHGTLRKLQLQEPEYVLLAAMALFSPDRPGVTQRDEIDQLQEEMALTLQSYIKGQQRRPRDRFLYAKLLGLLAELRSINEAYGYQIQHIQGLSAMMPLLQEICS
Steroid hormone receptor ERR1 (Homo sapiens), sequence (P11474 whole entry, looked up, the tested form may be a part): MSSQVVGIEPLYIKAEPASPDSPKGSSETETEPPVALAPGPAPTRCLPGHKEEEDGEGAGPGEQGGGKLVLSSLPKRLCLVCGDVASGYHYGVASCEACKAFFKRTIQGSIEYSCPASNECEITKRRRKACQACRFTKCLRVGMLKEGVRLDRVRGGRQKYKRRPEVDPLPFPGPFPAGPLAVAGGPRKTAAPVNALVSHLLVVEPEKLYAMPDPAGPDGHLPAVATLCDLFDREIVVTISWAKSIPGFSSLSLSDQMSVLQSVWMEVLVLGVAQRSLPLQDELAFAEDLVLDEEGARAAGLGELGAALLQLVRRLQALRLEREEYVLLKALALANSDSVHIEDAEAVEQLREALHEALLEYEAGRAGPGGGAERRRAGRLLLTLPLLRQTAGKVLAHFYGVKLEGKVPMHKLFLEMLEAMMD

As to `O=C(O)C(F)(F)OC(F)(F)C(F)(F)OC(F)(F)C(F)(F)OC(F)(F)F`, the outcome in assay [1], in [2], in assay [3], in assay [5], in assay [6] and in assay [7] was inactive. In addition, the outcome in assay [8], in assay [9], in assay [10], in assay [11], in assay [12] and in [13] was inactive. In assay [14], the outcome was inactive. Also, in assay [4], the half-maximal activity concentration (AC50) is 36.4 µM (active).

Regarding `O=C(Cl)c1ccc(Cl)cc1Cl`, the result in [1], in assay [2], in assay [4], in [5], in [6] and in [7] was inactive. In addition, the outcome in assay [8], in assay [9], in assay [10], in [15], in assay [11] and in assay [12] was inactive. Besides, the compound was classed as inactive in assay [16], in [14] and in [17]. For the same compound, the AC50 in assay [3] was 27.3 µM (active).

With `Cc1cc(O)c(C(C)(C)C)cc1C(C)(C)C`, the result in assay [1], in assay [2], in [4], in [5], in assay [6] and in assay [9] was inactive. The compound was classed as inactive in [10], in assay [15], in [11], in assay [18], in assay [13] and in assay [14]. Also, the AC50 is 2.92 µM (active) in [3], 11.1 µM (active) in assay [7], 8.33 µM (active) in [8] and 2.2 µM (active) in [12].

Consider `O=S(=O)(O)CCC(F)(F)C(F)(F)C(F)(F)C(F)(F)F`, for which the outcome in assay [1], in assay [2], in [3], in assay [4], in assay [5] and in [6] was inactive. For the same compound, the result in [7], in assay [8], in assay [9], in assay [10], in assay [11] and in [12] was inactive. Further, the result in assay [16], in assay [19], in assay [14] and in [17] was inactive.
